Measurements as given in PubChem BioAssay AID1259422 (The Scripps Research Institute Molecular Screening Center, 2018).
“And” between values parts separate entries of the source, which are not always exact repeats. Identical values can stand only once. Among all 640,000 compounds or so, about 9,300 (1.5%) were called active. Cut-off read from the data, not from the text of the source: active = inhibition above about 32%; inactive = the rest. Only a selection was taken, and actives are over-represented in it overall.

Experiment: TEAD-YAP interaction inhibition, primary screen, TEAD-YAP interaction inhibitor project, luminescence, HEK-TIYL cells (AID 1259422);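 note: 0% = median of test compound wells and 100% = reference inhibitor wells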
Conditions: TEAD-Gal4/YAP UAS-luciferase luminescence, at 9.12 µM, active compounds read high

SMILES | inhibition
CCOc1ccc(NCCC(=O)c2ccc3c(c2)OCO3)cc1 | 6.84% (inactive)
COc1ccc(-c2nnc(SCC(=O)N(C)C)n2C)cc1 | 2.69% (inactive)
Cc1nnc(NS(=O)(=O)c2ccc([N+](=O)[O-])cc2)s1 | -10.9% (inactive)
COCCNC(=O)c1oc2ccc3c(c2c1C)C(=O)CC1(CCCC1)O3 | -23.1% (inactive)
COc1ccc(-c2nc(NCc3ccccc3)c3ncn(Cc4ccc(C(F)(F)F)cc4)c3n2)cc1 | 5.78% (inactive)
CCCOc1ccc(N2C(=O)CC(N(CCC34CC5CC(CC(C5)C3)C4)C(C)=O)C2=O)cc1 (centres undefined) | 1.87% (inactive)
O=c1cnn(C2OC(CO)C(O)C2O)c(=O)[nH]1 (centres undefined) | 74.7% (active)
CC(=O)Nc1ccc(Nc2cc(C)nc(-n3nc(C)cc3C)n2)cc1 | 36% (active)
COc1ccccc1N1CCN(S(=O)(=O)c2cc(C)ccc2OC)CC1 | -9.44% (inactive)
CCCCOC(=O)c1cccc(NC(=O)COc2ccc(C)c(C)c2)c1 | -33.7% (inactive)
FC(F)(F)c1cccc(-c2ccc(/C=N/Nc3nn[nH]n3)o2)c1 | 4.88% (inactive)
COc1ccc(OC)c(C(=O)c2coc3ccc(OC)cc23)c1 | 1.14% (inactive)
O=C(CC(=O)N1CCc2ccccc21)C(=O)CC(=O)N1CCc2ccccc21 | 8.39% (inactive)
Cc1cc(C)nc(N2CCN(S(=O)(=O)c3ccc(C)c(Cl)c3)CC2)n1 | 1.94% (inactive)
Cc1cccc(NC(c2ccc3c(c2)OCO3)c2ccc3ccc(C)nc3c2O)n1 (centres undefined) | 15.8% (inactive)
Cc1ccc(C)c(N(Cc2ccccc2C)S(C)(=O)=O)c1 | -3.99% (inactive)
COc1ccc(S(=O)(=O)NCCCNS(=O)(=O)c2ccc(OC)cc2)cc1 | 5.92% (inactive)
COc1cccc(-n2cc(CN(C)C3CCC(=O)N(Cc4ccccc4F)CC3)cn2)c1 (centres undefined) | 8.57% (inactive)
COc1ccc(-c2cc(C(=O)Nc3sc(C)c(C)c3C#N)c3ccccc3n2)cc1OC | -0.22% (inactive)
COc1c(C(=O)Nc2ccc(NC(C)=O)cc2)ccc2ccccc12 | -28.1% (inactive)
CNC(=O)c1ccc(Cl)c([N+](=O)[O-])c1 | 8.77% (inactive)
COc1cccc(-c2nc3ccccc3c(=O)n2NC(=O)c2cccc(C)c2)c1 | 5.37% (inactive)
Cc1ccc2nc3nc4c(C)cccc4c(N)c3cc2c1 | 43.1% (active)
COc1ccc(-c2cn3ccc(C)cc3n2)cc1 | 90.6% (active)

SMILES | inhibition
Cc1cc(C)nc(/N=C(\N)Nc2ccc(Br)cc2)n1 | 1.37% (inactive) and -0.43% (inactive)
O=C(COc1cc(Cl)ccc1Cl)NCc1ccco1 | -2.94% (inactive)
O=C(Nc1cccc(NC(=O)c2ccc(-c3ccccc3[N+](=O)[O-])o2)c1)c1ccco1 | -5.61% (inactive)
[O-][n+]1onc2c1CCc1[nH]c(-c3ccccc3)nc1-2 | 41.9% (active)
Cc1ccccc1CCNCc1ccc(C(=O)O)s1 | -4.88% (inactive)
Cc1ccc(-c2csc(Nc3ccccc3)n2)c(C)c1 | -65% (inactive)
CN(C(=O)n1nnc2ccccc21)c1ccccc1 | 44.2% (active)
COc1cc(NC(=O)c2sc3nc(C)nc(N4CCN(C)CC4)c3c2C)cc(OC)c1 | 4.26% (inactive)
CCOC(=O)c1c(-c2ccc(Br)cc2)csc1NC(=O)COC | -10.8% (inactive)
O=C(CN(c1ccc(Cl)cc1Cl)S(=O)(=O)c1ccccc1)Nc1ccc(Cl)c(Cl)c1 | -0.39% (inactive)
Cc1nn(CC(=O)NCc2ccccn2)c(=O)c2ccccc12 | -1.32% (inactive)
CCCCc1ccc(-c2nc(C=Nc3cc([N+](=O)[O-])ccc3C)c(O)o2)cc1 | -9.75% (inactive)
O=C(/C=C/c1ccc(F)cc1)NCCCCNC(=O)/C=C/c1ccc(F)cc1 | -6.73% (inactive)
CC[n+]1cc(C)ccc1/C=C/c1ccc(N(C)C)cc1 | 86.9% (active)
COC(=O)c1ccc(Nc2ncnc3nc[nH]c23)cc1 | 12.4% (inactive)
Cc1cc(Cl)cc(Cl)c1OCCOCCN(C)CCO | 3.38% (inactive)
CCOC(=O)C1=C(C)N(c2ccc(C)cc2)C(=O)/C1=C\c1ccc(OC)cc1 | -0.27% (inactive)
c1cc(-c2ccc(OC3CCNCC3)cc2)cs1 | -27.5% (inactive)
Cc1nc(NC(=O)c2ccc3c(c2)CCCC3)sc1C | 53.4% (active)
CCCN1CCc2nc(NC(=O)COc3ccc(Cl)cc3Cl)sc2C1 | 45% (active)
COc1ccccc1NC(=O)C1=C(C)Nc2nc3ccccc3n2C1c1cccs1 (centres undefined) | 46.5% (active)
CC1(C)Cc2c(c(N3CCOCC3)nc3sc4c(N5CCCCC5)nnnc4c23)CO1 | -1.34% (inactive)
c1ccc(N2CCN(N=C3c4ccccc4-c4ccccc43)CC2)nc1 | -13.3% (inactive)
COc1cccc(-c2nnc(SCC(=O)Nc3ccccc3)n2-n2cccc2)c1 | 47.3% (active)

SMILES | inhibition
O=C(Nc1cccc2ncccc12)c1sc2ccccc2c1Cl | -3.37% (inactive)
Cc1ccc2oc(=O)c3cnn(CC(=O)N4CCN(c5cccc(Cl)c5)CC4)c3c2c1 | 0.74% (inactive)
COCCCNC(=O)/C(C#N)=C/c1ccc(-c2cccc(Cl)c2Cl)o1 | 1.01% (inactive)
Cc1cccc2c1CC(=O)NC21CCN(Cc2ccc3ccccc3c2)CC1 | 7.07% (inactive)
Cc1cccc(NC(c2cccc(F)c2)c2ccc3ccc(C)nc3c2O)n1 (centres undefined) | 1.53% (inactive)
COC(=O)c1ccc(NC(=O)c2ccc(C)o2)cc1 | -47% (inactive)
CC(=O)c1cccc(NC(=O)c2ncoc2-c2ccc(Cl)cc2)c1 | 2.52% (inactive)
COc1ccc2oc(=O)c(S(=O)(=O)c3ccc(C)cc3)cc2c1 | 7.59% (inactive)
CCOc1ccc(NC(=O)c2ccc3c(=O)n(-c4ccc(F)cc4)c(=S)[nH]c3c2)cc1 | 4.1% (inactive)
c1cc(-c2nc3c(c(N4CCCCC4)n2)CNCC3)ccn1 | -3.63% (inactive)
COc1cc(Nc2ccnc(Nc3ccncc3)n2)cc(OC)c1OC | 3.91% (inactive)
Cc1ccc(/C=C2\SC(=S)N(c3cccc(O)c3)C2=O)o1 | -1.97% (inactive)
COc1ccc(C(C)=O)c(OC(=O)Cc2cc(OC)c(OC)c(OC)c2)c1 | 12.9% (inactive)
CC1CCCN(C(=O)Cn2c(=O)oc3ccccc32)C1 (centres undefined) | 7.96% (inactive)
CC(=O)c1ccc(NC(=O)c2sc3nc4n(c(=O)c3c2C)CCCCC4)cc1 | -3.85% (inactive)
O=S(=O)(c1ccc2ccccc2c1)N1CCSC1c1ccc2c3c(cccc13)CC2 (centres undefined) | -6.22% (inactive)
Cc1nc(NC(=O)c2ccc(C(C)(C)C)cc2)sc1C(=O)N1CCOCC1 | 13.1% (inactive)
CCOC(=O)C1=C(C)N=c2s/c(=C\c3ccc(N(C)C)c(Br)c3)c(=O)n2C1c1ccc(OC)c(OC)c1 (centres undefined) | -28.6% (inactive)
COc1ccc(/C=C2\C(=O)N(c3ccc(Cl)c(C(=O)O)c3)N=C2C)cc1Br | 0.17% (inactive)
C/C(CC(C)C)=N\NC(=O)c1nnn(-c2nonc2N)c1-c1ccccc1 | -8.99% (inactive)
COc1cccc(/C=N/NC(=O)C(=O)Nc2cccc3ccccc23)c1O | 65.7% (active)
Brc1ccc2ncnc(NCc3cccnc3)c2c1 | 34.6% (active)
Oc1ccc2ncccc2c1C(Nc1ccccn1)c1ccccc1 (centres undefined) | 6.96% (inactive)
CCC(=O)C1=C(c2ccc(Cl)cc2)N(C(=O)CC)n2cnnc2S1 | 15.1% (inactive)

SMILES | inhibition
COc1ccc(NC(=S)Nc2ccccc2C(C)=O)cc1 | 8.25% (inactive)
O=C(c1cn2c(n1)sc1ccccc12)N1CCCC1 | 37.1% (active)
Cc1nc2sc(-c3ccccc3)cc2c(=O)o1 | 41% (active)
c1ccc(Nc2nc3ncnc(NCc4cccnc4)c3[nH]2)cc1 | -5.96% (inactive)
CCOC(=O)c1c(C)[nH]c(C(=O)OCC(=O)Nc2ccccc2C(C)(C)C)c1C | 7.06% (inactive)
COc1cccc(NC(=S)NC(=O)CC(C)C)c1 | -50% (inactive)
CCOC(=O)CSC1=C(C#N)C(c2sccc2C)CC(=O)N1 (centres undefined) | 56.8% (active)
COCCNCC(=O)Nc1cccc2ccccc12 | 8.26% (inactive)
Cc1csc(NC(=O)CSc2nnc(-c3cccnc3)o2)n1 | -34.8% (inactive)
COc1cccc(N2CCN(CC(=O)Nc3ccccc3C(N)=O)CC2)c1 | 91.2% (active)
COc1ccc(OC)c(C2C=C(c3ccc(Br)cc3)Nc3ncnn32)c1 (centres undefined) | 3.26% (inactive)
C/C(=C\C(=O)ONC(=O)c1ccccc1)NCc1ccccc1 | -18.2% (inactive)
c1cncc(CNc2nccc(Nc3ccc(N4CCOCC4)cc3)n2)c1 | 1.72% (inactive)
COc1cccc(C(=O)NC(c2cccc([N+](=O)[O-])c2)c2cc(Cl)c3cccnc3c2O)c1 (centres undefined) | 7.94% (inactive)
Cc1ccc(/C=C/C(=O)N2CCN(c3ccc([N+](=O)[O-])cc3)CC2)cc1 | 2.02% (inactive)
Cc1ccc(NC(=O)c2cc(S(=O)(=O)N3CCC(C)CC3)ccc2F)cc1F | -4.47% (inactive)
Cc1ccc(CC(=O)Nc2ccc(Cl)c([N+](=O)[O-])c2)cc1 | -2.28% (inactive)
c1cc(-c2cncc(N3CCOCC3)c2)nc(Nc2ccc3c(c2)OCO3)n1 | 36.5% (active)
CCN1/C(=C/c2cc(C)[n+](N3CCN(C)CC3)c(C)c2)Sc2ccccc21 | 75.1% (active)
CN(C)c1cc(C(=O)N2CCN(C(=O)C(C)(C)C)CC2)nc(N(C)C)n1 | 0.22% (inactive)
CC(=O)NC(c1ccccc1)c1ccc2cccnc2c1O (centres undefined) | 82.8% (active)
Cc1ccc(S(=O)(=O)Oc2ccc(Br)cc2C=O)cc1 | 31.9% (active)
